This is an account of results in publication PMC7862700, “An all-to-all approach to the identification of sequence-specific readers for epigenetic DNA modifications on cytosine”.

Test in all cases: DAPPL (digital affinity profiling via proximity ligation, sequencing); 10 mM Tris-HCl pH 7.5, 50 mM NaCl, 1 mM DTT, 4% glycerol, room temperature, 30 min; GST-TFs on glutathione beads, 16-mer random dsDNA library, 0.1% formaldehyde crosslink after washing; high values mean tight binding
Assay [1] addresses T1, FEV (Homo sapiens, UniProt Q99581 1-238).
T1 sequence: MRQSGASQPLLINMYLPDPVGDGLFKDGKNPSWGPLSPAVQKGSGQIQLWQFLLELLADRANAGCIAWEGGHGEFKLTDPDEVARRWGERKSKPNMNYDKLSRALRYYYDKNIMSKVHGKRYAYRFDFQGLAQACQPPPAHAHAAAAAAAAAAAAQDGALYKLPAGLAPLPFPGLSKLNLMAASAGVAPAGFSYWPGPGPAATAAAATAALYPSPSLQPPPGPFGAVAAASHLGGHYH
Conditions: protein: recombinant; tags: N-terminal GST; dsDNA, one strand shown. The gist of the method:
(§1)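 Binding signal is given per hexamer as its read frequency for a factor divided by its frequency in the tag-only sample. GST-fused human transcription factors were expressed in yeast, captured on glutathione beads, barcoded with DNA and pooled with that sample, then incubated with 200 nmole of a 16-mer random double-stranded DNA library in Tris/NaCl/DTT/glycerol buffer for 30 min at room temperature. The pools were then washed, crosslinked, proximity-ligated, amplified by PCR and sequenced on an Illumina NextSeq500.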

In assay [2] the target is ETV5 (Homo sapiens, UniProt P41161 1-510). Particulars: protein: recombinant; tags: N-terminal GST; dsDNA, one strand shown. Summed up: as §1
Assay [3] has as its target HSF1 (Homo sapiens, UniProt Q00613 1-529). Conditions: protein: recombinant; tags: N-terminal GST; chain copies: 3; dsDNA, one strand shown. The gist of the method:
as §1

Assay [4] addresses T2, SPIC (Homo sapiens, UniProt Q8N5J4 1-248).
T2 sequence: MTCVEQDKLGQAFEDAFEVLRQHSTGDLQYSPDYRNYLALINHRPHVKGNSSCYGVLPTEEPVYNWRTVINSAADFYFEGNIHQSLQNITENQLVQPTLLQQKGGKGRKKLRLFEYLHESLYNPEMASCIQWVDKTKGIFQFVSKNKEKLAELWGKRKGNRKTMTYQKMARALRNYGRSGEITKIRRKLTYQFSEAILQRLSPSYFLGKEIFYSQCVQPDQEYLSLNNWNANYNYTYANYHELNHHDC
Conditions: protein: recombinant; tags: N-terminal GST; dsDNA, one strand shown. The gist of the method: as §1

Assay [5] has as its target ELF4 (Homo sapiens, UniProt Q99607 1-663). Conditions: protein: recombinant; tags: N-terminal GST; dsDNA, one strand shown. The gist of the method:
as §1

The target of assay [6] is T3, ELK4 (Homo sapiens, UniProt P28324-2 1-405).
T3 sequence: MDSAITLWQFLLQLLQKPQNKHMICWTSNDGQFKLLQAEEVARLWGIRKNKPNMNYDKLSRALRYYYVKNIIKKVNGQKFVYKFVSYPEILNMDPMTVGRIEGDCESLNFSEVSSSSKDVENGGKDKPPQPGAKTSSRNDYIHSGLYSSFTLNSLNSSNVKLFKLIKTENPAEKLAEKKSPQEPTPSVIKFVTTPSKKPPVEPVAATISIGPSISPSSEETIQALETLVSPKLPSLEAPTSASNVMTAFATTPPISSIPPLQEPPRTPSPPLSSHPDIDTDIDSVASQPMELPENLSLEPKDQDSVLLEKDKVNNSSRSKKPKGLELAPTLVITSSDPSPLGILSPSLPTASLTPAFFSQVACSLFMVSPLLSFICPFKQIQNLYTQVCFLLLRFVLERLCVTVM
Particulars: protein: recombinant; tags: N-terminal GST; dsDNA, one strand shown. The gist of the method:
as §1

The target of assay [7] is T4, ETV2 (Homo sapiens, UniProt O00321 1-342).
T4 sequence: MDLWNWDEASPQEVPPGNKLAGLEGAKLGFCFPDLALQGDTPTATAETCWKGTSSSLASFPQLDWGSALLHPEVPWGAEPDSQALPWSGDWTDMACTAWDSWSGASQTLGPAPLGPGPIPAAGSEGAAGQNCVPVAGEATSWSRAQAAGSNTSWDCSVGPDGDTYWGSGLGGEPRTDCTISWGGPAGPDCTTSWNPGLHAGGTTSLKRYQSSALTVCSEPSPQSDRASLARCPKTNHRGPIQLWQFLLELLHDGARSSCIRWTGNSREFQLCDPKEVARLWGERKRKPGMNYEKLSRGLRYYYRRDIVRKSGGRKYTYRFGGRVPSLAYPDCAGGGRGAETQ
Particulars: protein: recombinant; tags: N-terminal GST; dsDNA, one strand shown. Summed up: as §1

The target of assay [8] is T5, ELF3 (Homo sapiens, UniProt P78545 1-371).
T5 sequence: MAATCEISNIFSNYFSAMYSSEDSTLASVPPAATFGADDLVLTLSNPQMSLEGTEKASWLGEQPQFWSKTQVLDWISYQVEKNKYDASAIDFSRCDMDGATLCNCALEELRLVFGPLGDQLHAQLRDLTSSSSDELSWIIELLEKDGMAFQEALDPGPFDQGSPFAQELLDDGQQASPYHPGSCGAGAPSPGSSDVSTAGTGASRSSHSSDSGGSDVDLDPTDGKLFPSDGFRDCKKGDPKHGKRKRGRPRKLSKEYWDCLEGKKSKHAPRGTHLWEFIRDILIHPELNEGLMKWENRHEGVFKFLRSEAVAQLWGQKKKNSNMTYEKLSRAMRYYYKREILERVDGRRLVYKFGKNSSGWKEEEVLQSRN
Particulars: protein: recombinant; tags: N-terminal GST; dsDNA, one strand shown. The gist of the method:
as §1

The target in assay [9] is CRX (Homo sapiens, UniProt O43186 1-299). Conditions: protein: recombinant; tags: N-terminal GST; dsDNA, one strand shown. The gist of the method:
as §1

Assay [10] addresses ETV1 (Homo sapiens, UniProt P50549 1-477). Particulars: protein: recombinant; tags: N-terminal GST; dsDNA, one strand shown. The gist of the method: as §1
The target of assay [11] is T6, ERF (Homo sapiens, UniProt P50548 1-548).
T6 sequence: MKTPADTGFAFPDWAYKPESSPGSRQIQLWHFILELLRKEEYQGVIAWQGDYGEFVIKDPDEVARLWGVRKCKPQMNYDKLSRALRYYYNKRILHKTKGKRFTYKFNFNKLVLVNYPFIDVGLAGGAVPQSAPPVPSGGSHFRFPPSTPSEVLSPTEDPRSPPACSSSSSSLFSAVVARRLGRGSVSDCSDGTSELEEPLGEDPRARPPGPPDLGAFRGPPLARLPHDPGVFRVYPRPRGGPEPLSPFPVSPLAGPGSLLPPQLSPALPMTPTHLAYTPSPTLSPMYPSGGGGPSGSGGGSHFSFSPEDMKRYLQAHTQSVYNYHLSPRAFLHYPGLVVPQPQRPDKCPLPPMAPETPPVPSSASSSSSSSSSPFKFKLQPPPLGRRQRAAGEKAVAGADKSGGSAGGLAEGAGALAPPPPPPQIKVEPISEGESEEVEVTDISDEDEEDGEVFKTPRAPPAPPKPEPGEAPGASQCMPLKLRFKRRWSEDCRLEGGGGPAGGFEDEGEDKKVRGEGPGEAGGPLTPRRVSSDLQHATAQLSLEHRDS
Particulars: protein: recombinant; tags: N-terminal GST; dsDNA, one strand shown. Summed up: as §1

In assay [12] the target is T7, ETV3L (Homo sapiens, UniProt Q6ZN32 1-361).
T7 sequence: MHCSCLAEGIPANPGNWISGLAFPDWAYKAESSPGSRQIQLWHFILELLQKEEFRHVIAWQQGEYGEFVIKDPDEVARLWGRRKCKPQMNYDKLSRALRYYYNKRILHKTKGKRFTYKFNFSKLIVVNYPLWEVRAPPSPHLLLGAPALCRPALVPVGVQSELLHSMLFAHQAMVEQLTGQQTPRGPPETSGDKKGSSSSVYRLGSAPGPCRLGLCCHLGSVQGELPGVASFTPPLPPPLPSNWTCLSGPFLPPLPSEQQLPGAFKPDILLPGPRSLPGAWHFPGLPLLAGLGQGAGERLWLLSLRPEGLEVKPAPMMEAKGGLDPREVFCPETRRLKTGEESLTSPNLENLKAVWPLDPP
Particulars: protein: recombinant; tags: N-terminal GST; dsDNA, one strand shown. Summed up:
as §1

For assay [13], the target named is T8, ETS2 (Homo sapiens, UniProt P15036 1-469).
T8 sequence: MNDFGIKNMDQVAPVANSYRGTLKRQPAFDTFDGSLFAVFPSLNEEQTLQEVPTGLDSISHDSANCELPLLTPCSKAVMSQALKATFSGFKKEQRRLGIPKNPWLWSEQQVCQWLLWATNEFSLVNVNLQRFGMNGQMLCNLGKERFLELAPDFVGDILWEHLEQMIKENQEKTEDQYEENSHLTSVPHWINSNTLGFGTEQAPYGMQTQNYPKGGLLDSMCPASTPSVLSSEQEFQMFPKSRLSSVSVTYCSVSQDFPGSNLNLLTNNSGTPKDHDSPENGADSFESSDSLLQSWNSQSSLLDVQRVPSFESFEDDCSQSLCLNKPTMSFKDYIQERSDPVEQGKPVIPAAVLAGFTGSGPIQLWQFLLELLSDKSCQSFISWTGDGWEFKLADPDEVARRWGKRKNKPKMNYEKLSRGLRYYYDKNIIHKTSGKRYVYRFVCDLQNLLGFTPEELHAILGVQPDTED
Particulars: protein: recombinant; tags: N-terminal GST; dsDNA, one strand shown. Summed up:
as §1

In assay [14] the target is T9, SPDEF (Homo sapiens, UniProt O95238 1-335).
T9 sequence: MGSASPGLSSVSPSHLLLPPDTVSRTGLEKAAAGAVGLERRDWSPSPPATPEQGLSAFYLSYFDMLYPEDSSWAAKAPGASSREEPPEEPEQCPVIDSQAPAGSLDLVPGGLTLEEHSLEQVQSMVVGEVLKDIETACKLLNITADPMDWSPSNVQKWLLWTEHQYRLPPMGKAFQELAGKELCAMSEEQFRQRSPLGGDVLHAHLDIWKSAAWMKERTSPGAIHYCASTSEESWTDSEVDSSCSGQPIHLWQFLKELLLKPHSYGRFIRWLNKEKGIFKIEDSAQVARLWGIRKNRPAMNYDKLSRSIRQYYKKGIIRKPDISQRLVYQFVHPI
Particulars: protein: recombinant; tags: N-terminal GST; dsDNA, one strand shown. Summed up:
as §1

In assay [15] the target is T10, ETV7 (Homo sapiens, UniProt Q9Y603 1-341).
T10 sequence: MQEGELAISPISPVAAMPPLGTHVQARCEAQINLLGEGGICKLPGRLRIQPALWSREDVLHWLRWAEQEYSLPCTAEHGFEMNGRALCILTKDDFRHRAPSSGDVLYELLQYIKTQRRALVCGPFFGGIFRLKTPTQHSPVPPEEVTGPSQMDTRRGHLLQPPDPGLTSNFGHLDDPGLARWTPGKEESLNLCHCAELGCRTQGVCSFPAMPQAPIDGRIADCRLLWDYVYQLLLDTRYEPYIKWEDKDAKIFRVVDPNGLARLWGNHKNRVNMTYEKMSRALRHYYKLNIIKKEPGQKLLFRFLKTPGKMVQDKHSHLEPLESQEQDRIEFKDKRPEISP
Conditions: protein: recombinant; tags: N-terminal GST; dsDNA, one strand shown. Summed up:
as §1

Assay [16] addresses T11, ELF5 (Homo sapiens, UniProt Q9UKW6-2 1-255).
T11 sequence: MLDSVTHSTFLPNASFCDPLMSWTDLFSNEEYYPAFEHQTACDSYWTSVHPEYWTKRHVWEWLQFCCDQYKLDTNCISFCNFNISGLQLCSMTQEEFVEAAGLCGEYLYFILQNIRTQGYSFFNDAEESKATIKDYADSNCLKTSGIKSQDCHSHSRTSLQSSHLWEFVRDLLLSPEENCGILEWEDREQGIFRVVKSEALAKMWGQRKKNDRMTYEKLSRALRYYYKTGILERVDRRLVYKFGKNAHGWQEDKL
Conditions: protein: recombinant; tags: N-terminal GST; dsDNA, one strand shown. The gist of the method:
as §1

Assay [17] addresses T12, ETV3 (Homo sapiens, UniProt P41162-2 1-143).
T12 sequence: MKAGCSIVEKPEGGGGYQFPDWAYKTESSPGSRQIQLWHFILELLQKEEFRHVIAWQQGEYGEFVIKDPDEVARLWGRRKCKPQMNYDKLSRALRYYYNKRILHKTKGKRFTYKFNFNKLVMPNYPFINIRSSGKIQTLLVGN
Conditions: protein: recombinant; tags: N-terminal GST; dsDNA, one strand shown. The gist of the method: as §1

Assay [18] addresses ETV6 (Homo sapiens, UniProt P41212 1-452). Particulars: protein: recombinant; tags: N-terminal GST; dsDNA, one strand shown. Summed up: as §1

ETV5, sequence (P41161 whole entry): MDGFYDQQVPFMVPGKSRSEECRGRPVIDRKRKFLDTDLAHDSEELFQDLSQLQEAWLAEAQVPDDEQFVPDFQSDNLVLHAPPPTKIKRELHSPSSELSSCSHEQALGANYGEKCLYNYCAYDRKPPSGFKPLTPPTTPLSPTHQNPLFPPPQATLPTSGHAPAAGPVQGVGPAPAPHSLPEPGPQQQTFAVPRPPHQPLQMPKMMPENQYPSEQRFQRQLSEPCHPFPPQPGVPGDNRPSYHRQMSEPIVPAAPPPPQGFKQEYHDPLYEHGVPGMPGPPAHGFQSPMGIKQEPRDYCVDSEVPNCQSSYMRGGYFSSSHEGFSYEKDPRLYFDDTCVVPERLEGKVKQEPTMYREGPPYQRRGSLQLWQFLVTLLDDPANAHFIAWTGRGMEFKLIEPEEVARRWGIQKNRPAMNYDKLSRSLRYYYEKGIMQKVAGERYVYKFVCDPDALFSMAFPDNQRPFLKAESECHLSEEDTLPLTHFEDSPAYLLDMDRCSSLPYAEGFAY
ETV6, sequence (P41212 whole entry): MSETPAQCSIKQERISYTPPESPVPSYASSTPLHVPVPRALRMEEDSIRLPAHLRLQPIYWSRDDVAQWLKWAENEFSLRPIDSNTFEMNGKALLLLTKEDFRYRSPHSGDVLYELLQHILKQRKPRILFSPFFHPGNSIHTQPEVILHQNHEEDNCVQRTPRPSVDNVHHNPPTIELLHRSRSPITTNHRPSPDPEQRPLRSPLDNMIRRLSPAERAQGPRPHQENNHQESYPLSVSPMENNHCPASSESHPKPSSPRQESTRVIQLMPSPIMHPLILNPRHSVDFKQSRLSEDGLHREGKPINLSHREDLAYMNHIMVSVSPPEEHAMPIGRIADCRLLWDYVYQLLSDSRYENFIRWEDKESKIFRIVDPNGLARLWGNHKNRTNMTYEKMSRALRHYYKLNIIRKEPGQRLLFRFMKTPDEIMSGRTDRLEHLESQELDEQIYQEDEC
ETV1, sequence (P50549 whole entry): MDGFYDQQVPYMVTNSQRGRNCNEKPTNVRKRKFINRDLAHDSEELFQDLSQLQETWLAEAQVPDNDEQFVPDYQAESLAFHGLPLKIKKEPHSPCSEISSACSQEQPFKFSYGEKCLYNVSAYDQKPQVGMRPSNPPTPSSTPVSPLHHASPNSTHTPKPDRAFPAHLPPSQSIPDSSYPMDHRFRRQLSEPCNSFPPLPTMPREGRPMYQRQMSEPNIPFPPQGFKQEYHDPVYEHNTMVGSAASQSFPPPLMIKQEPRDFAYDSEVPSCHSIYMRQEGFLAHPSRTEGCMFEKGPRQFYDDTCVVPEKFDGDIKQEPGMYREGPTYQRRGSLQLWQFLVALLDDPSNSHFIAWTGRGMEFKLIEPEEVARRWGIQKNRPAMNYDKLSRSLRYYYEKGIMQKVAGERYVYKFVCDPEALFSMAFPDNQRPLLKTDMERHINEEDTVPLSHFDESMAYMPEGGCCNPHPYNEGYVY
ELF4, sequence (Q99607 whole entry): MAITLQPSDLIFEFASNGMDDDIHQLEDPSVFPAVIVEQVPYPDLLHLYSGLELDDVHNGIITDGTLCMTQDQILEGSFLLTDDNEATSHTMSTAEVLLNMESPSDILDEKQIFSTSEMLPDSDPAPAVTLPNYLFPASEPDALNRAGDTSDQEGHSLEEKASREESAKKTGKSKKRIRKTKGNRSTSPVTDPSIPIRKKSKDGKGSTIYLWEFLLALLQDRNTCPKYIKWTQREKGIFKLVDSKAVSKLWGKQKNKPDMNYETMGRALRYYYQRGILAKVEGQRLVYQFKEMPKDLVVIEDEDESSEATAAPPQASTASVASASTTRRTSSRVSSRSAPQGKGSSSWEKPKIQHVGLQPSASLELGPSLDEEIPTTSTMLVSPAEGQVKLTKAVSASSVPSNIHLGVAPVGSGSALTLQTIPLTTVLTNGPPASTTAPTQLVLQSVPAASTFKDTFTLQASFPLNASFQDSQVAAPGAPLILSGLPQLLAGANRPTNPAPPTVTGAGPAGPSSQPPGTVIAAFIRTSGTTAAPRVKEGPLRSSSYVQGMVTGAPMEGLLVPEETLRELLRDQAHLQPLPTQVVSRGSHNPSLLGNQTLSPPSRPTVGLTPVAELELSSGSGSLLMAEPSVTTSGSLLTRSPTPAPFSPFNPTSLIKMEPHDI
HSF1, sequence (Q00613 whole entry): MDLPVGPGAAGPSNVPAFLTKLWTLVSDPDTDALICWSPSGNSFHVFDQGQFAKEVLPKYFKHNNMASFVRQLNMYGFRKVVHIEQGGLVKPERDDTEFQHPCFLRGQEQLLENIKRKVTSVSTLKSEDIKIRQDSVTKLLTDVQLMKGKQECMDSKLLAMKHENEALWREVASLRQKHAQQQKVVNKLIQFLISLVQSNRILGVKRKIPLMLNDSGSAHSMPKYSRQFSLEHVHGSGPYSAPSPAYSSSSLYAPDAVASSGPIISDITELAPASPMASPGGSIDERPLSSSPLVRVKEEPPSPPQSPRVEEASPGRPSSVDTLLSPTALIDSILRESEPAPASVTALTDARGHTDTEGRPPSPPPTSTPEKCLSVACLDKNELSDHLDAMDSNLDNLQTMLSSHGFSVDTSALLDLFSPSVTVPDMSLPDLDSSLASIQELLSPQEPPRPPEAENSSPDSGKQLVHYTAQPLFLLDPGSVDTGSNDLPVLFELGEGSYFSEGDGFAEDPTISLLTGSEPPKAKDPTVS
CRX, sequence (O43186 whole entry): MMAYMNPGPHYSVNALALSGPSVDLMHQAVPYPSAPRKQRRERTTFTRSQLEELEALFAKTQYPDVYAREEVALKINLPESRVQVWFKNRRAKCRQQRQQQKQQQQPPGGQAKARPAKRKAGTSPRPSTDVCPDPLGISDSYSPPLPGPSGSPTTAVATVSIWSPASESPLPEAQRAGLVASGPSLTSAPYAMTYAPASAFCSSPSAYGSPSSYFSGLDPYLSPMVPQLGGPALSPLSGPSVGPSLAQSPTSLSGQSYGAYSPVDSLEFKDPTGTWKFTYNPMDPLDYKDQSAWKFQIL

For TTGCTT, the binding signal in [1] was 1.16 fold enrichment (6-mer frequency, TF over GST control); in assay [2] it was 1.24 fold enrichment (6-mer frequency, TF over GST control); in assay [3], 1.1 fold enrichment (6-mer frequency, TF over GST control); in assay [4], 1.38 fold enrichment (6-mer frequency, TF over GST control); in assay [5], 1.24 fold enrichment (6-mer frequency, TF over GST control); in assay [6], 1.24 fold enrichment (6-mer frequency, TF over GST control). The binding signal in assay [7] was 1.16 fold enrichment (6-mer frequency, TF over GST control); in assay [8], 1.31 fold enrichment (6-mer frequency, TF over GST control); in assay [9] it was 1.24 fold enrichment (6-mer frequency, TF over GST control); in [10], 1.25 fold enrichment (6-mer frequency, TF over GST control); in [11] it was 1.18 fold enrichment (6-mer frequency, TF over GST control); in assay [12] it was 1.28 fold enrichment (6-mer frequency, TF over GST control). Further, the binding signal in assay [13] was 1.19 fold enrichment (6-mer frequency, TF over GST control); in assay [14] it was 1.28 fold enrichment (6-mer frequency, TF over GST control); in [15], 1.45 fold enrichment (6-mer frequency, TF over GST control); in [16], 1.29 fold enrichment (6-mer frequency, TF over GST control); in assay [17] it was 1.43 fold enrichment (6-mer frequency, TF over GST control); in assay [18], 1.28 fold enrichment (6-mer frequency, TF over GST control).
